Measurements as given in PubChem BioAssay AID686970 (National Center for Advancing Translational Sciences (NCATS), 2013).
About 6,000 (1.7%) of roughly 360,000 compounds were called active. About 8% were inconclusive and are not listed. Calls come from the whole dose curve; as a rule, active = well fitted cell-killing curve with a large enough effect; inconclusive = small, poorly fitted or top-dose-only effect, or effect the other way; inactive = flat fitted curve, though single readings scatter. What follows is part of a selection rich in actives, with near analogues and random picks from the rest. Entries that show only a call come without a potency.

test: qHTS for induction of synthetic lethality in tumor cells producing 2HG: qHTS for the HT-1080-NT fibrosarcoma cell line; conditions: HT-1080-NT fibrosarcoma viability, CellTiter-Glo ATP luminescence, 48 h; series mostly up to 46.1 µM;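 note: NT is the 2HG producing partner of a matched IDH1 knockdown line; nearly all actives have a fitted effect of over 55% in size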
Outline: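 HT-1080-NT; 750 cells/well; 5% FBS RPMI; 48 h compound, 37 degrees C; CellTiter-Glo luminescence; curve fitting and curve-class assignment.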
Potency is the fitted concentration of half-maximal effect.

**Q.** With `O=C(COC(=O)c1ccccc1C(=O)N1CCN(c2ccccc2)CC1)NCc1ccccc1` as the compound, how does the Potency read?
**A.** inactive

**Q.** Which Potency does the source give for `CCc1nc2c(=O)[nH]cnc2o1` here?
**A.** inactive

**Q.** Which Potency does the source give for `O=C1COc2ccc(S(=O)(=O)Nc3ccc(OC(F)(F)F)cc3)cc2N1` here?
**A.** inactive

**Q.** With `Cc1ccc(-n2c(SCC(=O)N/N=C/C=C/c3ccccc3[N+](=O)[O-])nc3ccccc3c2=O)cc1` as the compound, how does the Potency read?
**A.** inactive

**Q.** Which Potency does the source give for `CCOC(=O)C1(C)CCCN(C(=O)c2cccc(Cl)c2)C1` (stereo not drawn) here?
**A.** inactive

**Q.** With `CCN(C(=O)Nc1cccc2ccccc12)c1ccccc1` as the compound, how does the Potency read?
**A.** inactive

**Q.** With `COc1cc(/C=N/Nc2nc3ccccc3s2)ccc1O` as the compound, how does the Potency read?
**A.** 20.6 µM (active)

**Q.** Which Potency does the source give for `Cc1cc(Br)cn2c(Cc3ccccc3C(F)(F)F)c(C3CCCCC3)nc12` here?
**A.** inactive

**Q.** For `COc1cc(NC(=O)c2cncc(-c3ccc(C#N)cc3)c2)cc(C(=O)Nc2cccc(C(F)(F)F)c2)c1`, which Potency is on record?
**A.** inactive

**Q.** Which Potency does the source give for `CC(C)(C)Cc1c(C2CCCCC2)nc2ccc(Br)cn12` here?
**A.** inactive

**Q.** Which Potency does the source give for `COC(=O)c1cc(NC(=O)Cc2ccccc2[N+](=O)[O-])ccc1Cl` here?
**A.** inactive

**Q.** Which Potency does the source give for `CCC1OC(C2CC2)CC2=C1C(=O)OC(C)(C)O2` (stereo not drawn) here?
**A.** inactive

**Q.** Which Potency does the source give for `COc1ccc(N/N=C2/CCCCC2=O)cc1` here?
**A.** 1.26 µM (active)

**Q.** For `CC1(C(=O)Nc2ccc3c(c2)OCCO3)CN(S(C)(=O)=O)CC(=O)N1Cc1cccc(F)c1` (stereo not drawn), which Potency is on record?
**A.** inactive

**Q.** With `Cc1cccc(C)c1Cn1c(C)c(C(=O)NCc2cccc(Cl)c2)sc1=O` as the compound, how does the Potency read?
**A.** inactive

**Q.** For `Cc1ccc(-c2nc3c(Cl)cc(C(F)(F)F)cn3c2Cc2cccc(Cl)c2)cc1`, which Potency is on record?
**A.** inactive

**Q.** Which Potency does the source give for `CCN(CC)C(=O)C1=C(C)N(Cc2ccc(OC)cc2)C(=O)C(CC(=O)NCCCCc2ccccc2)C1` (stereo not drawn) here?
**A.** inactive

**Q.** Which Potency does the source give for `COc1ccc2c(CC(=O)N3CCc4cc(OC)c(OC)cc4C3)coc2c1` here?
**A.** inactive

**Q.** Which Potency does the source give for `COc1ccccc1NC(=O)COc1ccc(C(=O)OCC(=O)N(C(C)C)C(C)C)cc1OC` here?
**A.** inactive

**Q.** For `Cc1cc(NC(=O)CCN2CCN(Cc3ccccc3)CC2)ccc1Br`, which Potency is on record?
**A.** 20.6 µM (active)

**Q.** With `Cc1cccc(-n2ncc(Cl)c(Cl)c2=O)c1` as the compound, how does the Potency read?
**A.** 5.8 µM (active)

**Q.** Which Potency does the source give for `Cc1ccc(-c2nn(-c3ccccc3)cc2C(=O)Nc2cccc(S(=O)(=O)N3CCOCC3)c2)cc1` here?
**A.** inactive

**Q.** Which Potency does the source give for `CCn1c(=S)[nH]c2sc3c(c2c1=O)CCCCC3` here?
**A.** inactive

**Q.** With `O=C(NCc1cccnc1)c1ccc2nc([C@@H]3O[C@H](CO)[C@H](O)[C@H](O)[C@H]3O)[nH]c2c1` as the compound, how does the Potency read?
**A.** inactive

**Q.** With `CCS(=O)(=O)N1CCCC(C(=O)NCc2ccc(C)cc2)C1` (stereo not drawn) as the compound, how does the Potency read?
**A.** inactive

**Q.** Which Potency does the source give for `COc1ccc(OCC(O)CN(C)C(=O)C(C)Oc2ccccc2)cc1` (stereo not drawn) here?
**A.** inactive

**Q.** Which Potency does the source give for `Cc1ccc(Oc2cnn(-c3ccccc3)c(=O)c2Br)cc1` here?
**A.** inactive

**Q.** Which Potency does the source give for `NC(=O)CSc1nnc(NC(=O)c2ccc3ccccc3c2)s1` here?
**A.** inactive

**Q.** For `COc1ccc2[nH]c(C(=O)N/N=C/c3cc(OC)c(OC)c(OC)c3)cc2c1`, which Potency is on record?
**A.** inactive

**Q.** Which Potency does the source give for `O=C(c1ccc(Oc2ccc(Cl)cc2)c([N+](=O)[O-])c1)N1CCCC1` here?
**A.** inactive

**Q.** With `COc1ccc(CCNC(=O)Cc2ccc(C)cc2)cc1OC` as the compound, how does the Potency read?
**A.** inactive

**Q.** With `Cc1ccccc1Cn1c(C)c(C(=O)NCc2cccc(C(F)(F)F)c2)sc1=O` as the compound, how does the Potency read?
**A.** inactive

**Q.** For `O=C(O)c1cccc(NC(=O)c2cc(-c3cccc(Cl)c3)nc3ccccc23)c1`, which Potency is on record?
**A.** inactive

**Q.** With `O=C(c1ccc(N2CCCC2=O)cc1)N1CCN(c2ccc(C(F)(F)F)cc2[N+](=O)[O-])CC1` as the compound, how does the Potency read?
**A.** inactive

**Q.** Which Potency does the source give for `COc1ccc(-c2c(C)cc3oc(=O)cc(-c4ccccc4)c3c2C)cc1OC` here?
**A.** inactive

**Q.** With `CCn1cc(CN2CCC(n3nccc3NC(=O)CCCc3ccccc3)CC2)c(C)n1` as the compound, how does the Potency read?
**A.** inactive

**Q.** For `CCOc1ccc(C2C(C(=O)NC)=C(C)Nc3nc4ccccc4n32)cc1OC` (stereo not drawn), which Potency is on record?
**A.** inactive

**Q.** For `COc1ccc(NC(=O)CNC(=O)Cc2ccccc2)cc1OC`, which Potency is on record?
**A.** inactive

**Q.** With `NCCCCC(C(=O)O)N(C(=O)OCc1ccccc1)C(=O)OCc1ccccc1` (stereo not drawn) as the compound, how does the Potency read?
**A.** inactive

**Q.** With `C=C(C)COc1ccc(-c2ncncc2-c2ccc(OC)cc2)c(O)c1` as the compound, how does the Potency read?
**A.** inactive

**Q.** With `CC(=O)C[C@@H]1OC[C@H](CO)N1S(=O)(=O)c1ccc(C)cc1` as the compound, how does the Potency read?
**A.** inactive

**Q.** Which Potency does the source give for `CS(=O)(=O)/C(C#N)=C/c1cccn1S(=O)(=O)c1ccc([N+](=O)[O-])cc1` here?
**A.** inactive

**Q.** For `CN(C)CCOCCOc1ccc(Cl)c2ccccc12`, which Potency is on record?
**A.** 18.4 µM (active)

**Q.** Which Potency does the source give for `CCOC(=O)C1(C)CCCN(C(=O)c2ccc(F)c(Cl)c2)C1` (stereo not drawn) here?
**A.** inactive

**Q.** Which Potency does the source give for `CCC(=O)N1Cc2cc(C(=O)NCc3cccc(F)c3)nc(-c3cccc(C4=CCCC4)c3)c2[C@H]1CCO` here?
**A.** inactive

**Q.** With `COc1ccccc1NC(=O)COC(=O)COc1ccccc1F` as the compound, how does the Potency read?
**A.** inactive

**Q.** With `CCc1nc2c(OCc3ccc(C(=O)OC)cc3)cccn2c1N(C)C(=O)C(C)C` as the compound, how does the Potency read?
**A.** inactive

**Q.** With `Cc1ccc(S(=O)(=O)N2CCOCC2)cc1NC(=O)c1ccncc1` as the compound, how does the Potency read?
**A.** inactive

**Q.** For `COC(=O)COc1cccc2c(=O)n(CC(=O)NCc3ccccc3)ccc12`, which Potency is on record?
**A.** 2.59 µM (active)

**Q.** For `COc1ccc(CC(N)c2csc(NC(=O)Nc3ccc(C(C)C)cc3)n2)cc1` (stereo not drawn), which Potency is on record?
**A.** 18.4 µM (active)

**Q.** Which Potency does the source give for `C=CCNc1nc(N)c([N+](=O)[O-])c(NC2CCCCC2)n1` here?
**A.** inactive

**Q.** With `O=C(Nc1ccc(Cl)cn1)c1ccccc1-c1ccccc1` as the compound, how does the Potency read?
**A.** inactive

**Q.** With `CC1(C(=O)Nc2cccc3cccnc23)CCN1C(=O)CCC1CCCC1` (stereo not drawn) as the compound, how does the Potency read?
**A.** inactive

**Q.** With `O=C(Nc1ccc(Cl)cc1)c1csc([C@@H]2O[C@H](CO)[C@H](O)[C@H](O)[C@H]2O)n1` as the compound, how does the Potency read?
**A.** inactive

**Q.** For `Cc1cccc(C)c1NC(=O)C(Cl)C(=O)c1ccccc1` (stereo not drawn), which Potency is on record?
**A.** 16.4 µM (active)

**Q.** With `O=C(CCc1ccccc1Cl)Nc1ccc(S(=O)(=O)Nc2nccs2)cc1` as the compound, how does the Potency read?
**A.** inactive

**Q.** With `Cc1ccc(Cn2c(C)c(C(=O)NCc3ccccc3C(F)(F)F)sc2=O)cc1` as the compound, how does the Potency read?
**A.** inactive

**Q.** For `CCc1ccc(C(CNc2nc(C(F)(F)F)nc3ccccc23)N(C)C)cc1` (stereo not drawn), which Potency is on record?
**A.** 23.1 µM (active)

**Q.** Which Potency does the source give for `CC1(C(=O)Nc2cccc3c2CCCC3)CCN1C(=O)CCc1ccc(Cl)cc1Cl` (stereo not drawn) here?
**A.** inactive

**Q.** Which Potency does the source give for `N#Cc1ccc(-c2nc3c(Cl)cc(C(F)(F)F)cn3c2Cc2ccccc2C(F)(F)F)cc1` here?
**A.** inactive

**Q.** Which Potency does the source give for `O=c1[nH]c(CCl)nc2cc(-c3ccc(Cl)cc3)sc12` here?
**A.** 16.4 µM (active)

**Q.** With `O=C(NN=Cc1ccccc1)c1ccccc1` as the compound, how does the Potency read?
**A.** inactive

**Q.** With `CC(NC(=O)c1ccc(N2CCNCC2)c([N+](=O)[O-])c1)C12CC3CC(CC(C3)C1)C2` (stereo not drawn) as the compound, how does the Potency read?
**A.** 16.4 µM (active)

**Q.** With `C#CCOCCOCCOCCNc1nc(N2CCN(C(=O)Cn3cc(CCO)nn3)CC2)nc(N2CCN(C(=O)Cn3cc(CCCN=C(N)N)nn3)CC2)n1` as the compound, how does the Potency read?
**A.** inactive

**Q.** For `CC1(C)CCSC(/C=C/c2ccccc2)=N1`, which Potency is on record?
**A.** 23.1 µM (active)

**Q.** With `CCCCCCCCn1c2c(c(=N)c3c1CCC3)CCCC2` as the compound, how does the Potency read?
**A.** 16.4 µM (active)

**Q.** With `Cc1ccccc1OS(=O)(=O)c1cccc([N+](=O)[O-])c1` as the compound, how does the Potency read?
**A.** inactive

**Q.** With `COc1ccc(C(C(=O)Nc2c(C)cccc2C)N2CCN(c3ccc(C)cc3)CC2)cc1` (stereo not drawn) as the compound, how does the Potency read?
**A.** inactive

**Q.** Which Potency does the source give for `Cc1cccc(C)c1NC(=O)CN1CCN(c2ccc(F)cc2)CC1` here?
**A.** inactive

**Q.** With `FC(F)(F)Oc1ccccc1C(c1nnnn1C1CCCCC1)N1CCN(C/C=C/c2ccccc2)CC1` (stereo not drawn) as the compound, how does the Potency read?
**A.** inactive

**Q.** With `CCOC(=O)N1CCN(C(=O)c2ccccc2N(Cc2ccccc2)S(=O)(=O)c2ccc(OC)cc2)CC1` as the compound, how does the Potency read?
**A.** 3.26 µM (active)

**Q.** For `COc1ccc(-c2csc(Nc3cccc(C)n3)n2)cc1OC`, which Potency is on record?
**A.** inactive

**Q.** For `COc1ccc(C2CC(c3ccccc3)=NN2C(=O)COC(=O)COc2ccccc2)cc1` (stereo not drawn), which Potency is on record?
**A.** inactive
